± gives the standard deviation of the averaged measurements. Whole data set: some 33,000 sequences, median “E-score (rank enrichment, -0.5 to 0.5)” near -0.0043, cut for the highest 2% near 0.24. The list comes from a sample in which the highest values are over-represented; it also holds similar and randomly drawn sequences.
Tested on: 2Sp-muMax20 (muMax20 with two 2,6-bis(methyl)pyridine Cys staples)
Assay: PBM 8-mer E-score (E-score (rank enrichment, -0.5 to 0.5)); higher = stronger preferential binding
Protocol: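 Protein binding microarray (universal PBM chip covering all 10-mers in fixed probe flanks) with chemically synthesized human Max(13-93) bHLH-LZ analogs (not full-length Max) bearing noncanonical residues (hArg, Tha, Aib, Nle at 65) and aromatic Cys staples. Read-out per 8-mer (and its reverse complement): E-score (rank-based enrichment, -0.5 to 0.5) and Z-score of median probe intensity.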

| Sequence | PBM 8-mer E-score |
| --- | --- |
| ACTAAGCT | -0.0864 ± 0.087 |
| CAGTTCGC | -0.0265 ± 0.073 |
| CTACTTTA | 0.0402 ± 0.06 |
| ATATTAGC | 0.166 ± 0.0073 |
| AGCATGTG | 0.223 ± 0.016 |
| CAAAGGGG | 0.00961 ± 0.03 |
| GGCGTCAC | 0.0505 ± 0.091 |
| CCTGAAGC | -0.0531 ± 0.025 |
| GGCCTAGA | -0.101 ± 0.039 |
| CAAGCTTA | -0.00639 ± 0.037 |
| ACTTTTGG | 0.145 ± 0.018 |
| AGATACCG | -0.166 ± 0.039 |
| GTATTATA | 0.259 ± 0.053 |
| CAAATTTG | 0.117 ± 0.032 |
| ATCTCTGA | -0.0124 ± 0.14 |
| CTATTTTA | 0.224 ± 0.026 |
| AGATGTAT | 0.167 ± 0.023 |
| AGCGTATA | 0.0565 ± 0.04 |
| CGCCGATC | -0.128 ± 0.13 |
| CATGTGGG | 0.329 ± 0.026 |
| CTAATTGA | -0.0167 ± 0.015 |
| ATTATAGA | 0.0771 ± 0.056 |

| Sequence | PBM 8-mer E-score |
| --- | --- |
| CATATTAC | 0.0498 ± 0.065 |
| CACTCAGG | 0.00926 ± 0.0019 |
| CTACATTC | 0.0778 ± 0.03 |
| ACATAGGA | 0.102 ± 0.044 |
| GCATGATA | 0.226 ± 0.0026 |
| ATTCTCAC | 0.0448 ± 0.078 |
| GATACGGC | -0.079 ± 0.018 |
| ATCAATGG | 0.0872 ± 0.022 |
| AGAAGGTC | 0.126 ± 0.039 |
| AGACAATC | 0.0678 ± 0.067 |
| ACCACGTA | -0.0775 ± 0.034 |
| CCCAACTA | 0.161 ± 0.022 |
| GTGCAATA | 0.0506 ± 0.012 |
| ATAATATA | 0.194 ± 0.04 |
| CGAACATA | 0.255 ± 0.034 |
| CTACAGCA | 0.0474 ± 0.16 |
| GACATGAC | 0.00058 ± 0.047 |
| CCTAGTAG | 0.00183 ± 0.043 |
| ATATGTAA | 0.0958 ± 0.035 |
| AATGGGGA | 0.112 ± 0.047 |
| CTGTGATA | -0.0212 ± 0.031 |
| GTTAAATA | 0.296 ± 0.026 |

| Sequence | PBM 8-mer E-score |
| --- | --- |
| ACGCTACA | 0.161 ± 0.04 |
| CTATAATA | 0.0904 ± 0.023 |
| GAAACATA | 0.254 ± 0.015 |
| GCACATAA | 0.121 ± 0.02 |
| AAATGGCA | 0.155 ± 0.028 |
| GTACCATA | -0.00352 ± 0.14 |
| CGTATGCC | -0.0525 ± 0.034 |
| ATCACCAT | 0.103 ± 0.052 |
| ATGCGCAC | 0.195 ± 0.071 |
| CATAATTA | 0.253 ± 0.034 |
| ATTGGGCC | 0.00386 ± 0.043 |
| GACACCGA | -0.215 ± 0.025 |
| CAAATAAC | 0.238 ± 0.041 |
| GCGCCCCA | 0.135 ± 0.0094 |
| ACCACATA | 0.0521 ± 0.076 |
| CCTATCCC | 0.0952 ± 0.097 |
| CGAGTAAG | 0.0344 ± 0.035 |
| CTGGGCGA | -0.174 ± 0.045 |
| CCCACCAA | 0.127 ± 0.019 |
| ACGTGAAA | 0.243 ± 0.025 |
| ACACGTGC | 0.407 ± 0.024 |
| GAGTCAAA | -0.0157 ± 0.11 |

| Sequence | PBM 8-mer E-score |
| --- | --- |
| CCAAGCAC | 0.235 ± 0.038 |
| CCGTGCTC | -0.119 ± 0.14 |
| GACTACTA | 0.12 ± 0.12 |
| ATCACGAT | 0.00138 ± 0.12 |
| ATACAAAA | 0.359 ± 0.0063 |
| GTTATAAC | 0.16 ± 0.047 |
| GCAACGGA | 0.0572 ± 0.11 |
| ACCCCTTC | 0.273 ± 0.015 |
| GTAGAGAA | -0.00059 ± 0.14 |
| CCCCGATC | -0.166 ± 0.013 |
| ATATTATA | 0.268 ± 0.047 |
| TCCGGCAA | -0.207 ± 0.0021 |
| ACATGCAG | 0.0533 ± 0.012 |
| TAATAAAA | 0.231 ± 0.053 |
| ACGTGCTG | 0.12 ± 0.063 |
| AACATATG | 0.0968 ± 0.03 |
| ATTATACC | 0.238 ± 0.031 |
| GGATGTTA | 0.196 ± 0.022 |
| AAATGTGG | 0.138 ± 0.015 |
| GAGCTCAC | 0.0534 ± 0.12 |
| AATACGCT | 0.217 ± 0.0037 |
| AAGCTTAT | 0.25 ± 0.032 |

| Sequence | PBM 8-mer E-score |
| --- | --- |
| ACATATGC | 0.0823 ± 0.085 |
| GTTAACTA | 0.2576 ± 0.002 |
| ATTCTACA | 0.253 ± 0.021 |
| AAAACATG | 0.24 ± 0.078 |
| CCGTCGGC | -0.232 ± 0.016 |
| AGACCCCC | -0.388 ± 0.063 |
| GTTATATA | 0.264 ± 0.022 |
| AAACAATA | 0.101 ± 0.046 |
| AACAATTA | 0.246 ± 0.078 |
| ACTGGCGC | 0.0318 ± 0.075 |
| GATATTAA | 0.118 ± 0.0066 |
| CAACGTGG | 0.0662 ± 0.077 |
| GTACGTAA | 0.101 ± 0.075 |
| CACGACGG | 0.0169 ± 0.013 |
| CATGTACC | -0.115 ± 0.026 |
| ATGATAGA | 0.079 ± 0.01 |
| CGCGTGTC | 0.139 ± 0.067 |
| TATTCTAA | 0.246 ± 0.003 |
| ATAAGTTA | 0.236 ± 0.025 |
| ACTAGCAC | 0.0515 ± 0.15 |
| GACACTCA | -0.155 ± 0.12 |
| ATTTATGA | 0.149 ± 0.03 |
